# PubChem BioAssay (NCI)
# This is part of a sample that, as a whole, favours compounds with a hit. Of some 79,000 tested, about 15% had one in any assay. The source made the active and inactive calls. Rule as the data show it: active = growth inhibition above about 70%; inactive = the rest.
# Legend:
# [1] = NCI Yeast Anticancer Drug Screen. Data for the rad50 strain (AID 155);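 also: 0% = growth of vehicle-only cultures of the same strain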; conditions: S. cerevisiae rad50 strain growth inhibition, active compounds read high
# Procedure, shortened: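 Readout: growth inhibition relative to vehicle-treated cultures. Compound exposure was carried out in a genetically defined yeast strain deficient in DNA damage repair.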
# [2] = NCI Yeast Anticancer Drug Screen. Data for the mec2-1 strain (AID 157); conditions: S. cerevisiae mec2-1 strain, active compounds read high
# Procedure, shortened: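 Mutant yeast (mec2-1) grown with compound; growth inhibition relative to vehicle control reported.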
# [3] = NCI Yeast Anticancer Drug Screen. Data for the sgs1 mgt1 strain (AID 161);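 also: 0% = growth of cultures given vehicle only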; conditions: S. cerevisiae sgs1 mgt1 strain, active compounds read high
# Procedure, shortened: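 Yeast cells carrying a defined DNA-repair defect were exposed to test compounds. Growth inhibition was measured relative to vehicle-treated controls.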
# [4] = NCI Yeast Anticancer Drug Screen. Data for the cln2 rad14 strain (AID 165);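 also: 0% = growth equal to vehicle treated cultures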; conditions: S. cerevisiae cln2 rad14 strain, active compounds read high
# Procedure, shortened: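 Readout is yeast growth inhibition versus vehicle-treated controls, using a strain with cln2 and rad14 alterations exposed to compound.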
# [5] = NCI Yeast Anticancer Drug Screen. Data for the bub3 strain (AID 167); conditions: S. cerevisiae bub3 mutant strain, active compounds read high
# Procedure, shortened: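 Readout: yeast growth inhibition, expressed relative to vehicle-only wells. The test organism is a mutant strain from a panel with lesions in DNA repair or checkpoint genes.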
# [6] = NCI Yeast Anticancer Drug Screen. Data for the mlh1 rad18 strain (AID 175); conditions: S. cerevisiae mlh1 rad18 strain growth inhibition, active compounds read high
# Procedure, shortened: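 Genetically defined yeast (DNA repair-deficient) exposed to compounds; growth inhibition determined relative to vehicle.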
# [7] = at 5.0 µM (retest, dose inferred, filed as 0.5)
# [8] = at 50.0 µM (retest, dose inferred, filed as 5.0)
SMILES,"growth inhibition [1, 7]","growth inhibition [1, 8]",growth inhibition ([1]; at 50.0 µM),"growth inhibition [2, 7]","growth inhibition [2, 8]",growth inhibition ([2]; at 50.0 µM),"growth inhibition [3, 7]","growth inhibition [3, 8]",growth inhibition ([3]; at 50.0 µM),"growth inhibition [4, 7]","growth inhibition [4, 8]",growth inhibition ([4]; at 50.0 µM),"growth inhibition [5, 7]","growth inhibition [5, 8]",growth inhibition ([5]; at 50.0 µM),"growth inhibition [6, 7]","growth inhibition [6, 8]",growth inhibition ([6]; at 50.0 µM)
COc1ccccc1CN1CCCN(Cc2ccccc2OC)C1c1cc(Cl)cc(Cl)c1O,16% (inactive),93% (active),69.2% (inactive),11% (inactive),100% (active),15.3% (inactive),19% (inactive),99% (active),97.5% (active),-2% (inactive),97% (active),6.2% (inactive),4% (inactive),98% (active),9.3% (inactive),52% (inactive),99% (active),78.6% (active)
O=C(CC(=O)c1cc(Cl)ccc1O)c1cccnc1,2% (inactive),95% (active),68% (inactive),2% (inactive),49% (inactive),17.9% (inactive),1% (inactive),91% (active),49.9% (inactive),7% (inactive),49% (inactive),-21.1% (inactive),4% (inactive),94% (active),-16.1% (inactive),2% (inactive),99% (active),47% (inactive)
O=[N+]([O-])c1ccc2c(c1)N([O-])C1(CCCCC1)[N+]2=O,25% (inactive),99% (active),89% (active),24% (inactive),99% (active),92.9% (active),23% (inactive),97% (active),91.2% (active),22% (inactive),98% (active),88% (active),10% (inactive),98% (active),91.1% (active),37% (inactive),99% (active),88.4% (active)
CC(=O)OC12CCC3C4CC=C5CC(O)CCC5(C)C4C(=O)C3C1(C)N1CC(C)CC(O)C1C2C (centres undefined),7% (inactive),40% (inactive),74.5% (active),10% (inactive),42% (inactive),59.5% (inactive),5% (inactive),68% (inactive),62.2% (inactive),18% (inactive),62% (inactive),56.9% (inactive),16% (inactive),74% (active),64.2% (inactive),-23% (inactive),59% (inactive),47% (inactive)
CC(O)c1cccnc1 (centres undefined),11% (inactive),-8% (inactive),65.5% (inactive),10% (inactive),1% (inactive),49.6% (inactive),4% (inactive),-1% (inactive),20% (inactive),20% (inactive),41% (inactive),58.1% (inactive),-6% (inactive),47% (inactive),28.6% (inactive),-9% (inactive),51% (inactive),66% (inactive)
C=CCNc1nc2c(s1)C(=O)c1ccccc1C2=O,95% (active),98% (active),90.8% (active),99% (active),99% (active),93.3% (active),100% (active),99% (active),93.9% (active),76% (active),99% (active),91.8% (active),99% (active),99% (active),91.9% (active),98% (active),98% (active),88% (active)
Cc1cc(NS(=O)(=O)c2ccc(N)cc2)no1.[Ag],99% (active),99% (active),99.4% (active),100% (active),99% (active),99.7% (active),99% (active),100% (active),99.7% (active),99% (active),99% (active),99.5% (active),99% (active),99% (active),99.7% (active),99% (active),99% (active),99.5% (active)
COc1ccc(Cl)c(-c2cc(OC)c(N=N/C(=N/Nc3ccc([N+](=O)[O-])cc3)c3ccc([N+](=O)[O-])cc3)cc2Cl)c1,95% (active),19% (inactive),70.9% (active),98% (active),4% (inactive),45.5% (inactive),44% (inactive),-18% (inactive),60.2% (inactive),74% (active),0% (inactive),50.2% (inactive),99% (active),5% (inactive),44.5% (inactive),98% (active),17% (inactive),76.1% (active)
O=C(OCc1ccccc1)N(CCCCN(CCCNCc1ccccc1)C(=O)OCc1ccccc1)CCCNCc1ccccc1,11% (inactive),99% (active),90.3% (active),22% (inactive),100% (active),93.2% (active),10% (inactive),100% (active),91.7% (active),3% (inactive),99% (active),90% (active),29% (inactive),99% (active),91.8% (active),28% (inactive),99% (active),91.2% (active)
O=C1/C(=C/c2cccc([N+](=O)[O-])c2)Sc2scc(-c3ccc([N+](=O)[O-])cc3)[n+]21,7% (inactive),97% (active),85.2% (active),-3% (inactive),98% (active),62% (inactive),6% (inactive),97% (active),94.9% (active),-15% (inactive),97% (active),59.1% (inactive),-18% (inactive),98% (active),93.1% (active),11% (inactive),97% (active),93.8% (active)
O=C(CN1CCCCC1)CC(O)(C(F)(F)F)C(F)(F)F,29% (inactive),39% (inactive),5.85% (inactive),20% (inactive),33% (inactive),8.45% (inactive),10% (inactive),20% (inactive),6.25% (inactive),2% (inactive),50% (inactive),15.6% (inactive),11% (inactive),23% (inactive),7.5% (inactive),31% (inactive),34% (inactive),77.3% (active)
CN(C)CCCNc1c2ccccc2nc2ccc([N+](=O)[O-])cc12,16% (inactive),80% (active),68.3% (inactive),13% (inactive),70% (active),25.6% (inactive),21% (inactive),80% (active),20.7% (inactive),19% (inactive),54% (inactive),52.5% (inactive),11% (inactive),59% (inactive),39.5% (inactive),31% (inactive),84% (active),29.2% (inactive)
C=CCC1(OC(C)=O)CC2C(=O)C(=O)C(C1)N2OC(=O)c1ccccc1 (centres undefined),20% (inactive),95% (active),99% (active),13% (inactive),96% (active),99.1% (active),22% (inactive),99% (active),99.3% (active),9% (inactive),94% (active),98.3% (active),-1% (inactive),93% (active),98% (active),10% (inactive),98% (active),98.7% (active)
CN1CCN(CCSC2Cc3cc(Cl)ccc3Sc3ccccc32)CC1 (centres undefined),29% (inactive),29% (inactive),93% (active),5% (inactive),5% (inactive),91.8% (active),19% (inactive),19% (inactive),92% (active),1% (inactive),1% (inactive),91.6% (active),16% (inactive),16% (inactive),93.8% (active),29% (inactive),29% (inactive),92.5% (active)
CC(C)c1ccc2c(c1)CCC1C(C)(C(=O)O)CCCC21C (centres undefined),11% (inactive),97% (active),95.1% (active),8% (inactive),97% (active),98.3% (active),16% (inactive),-15% (inactive),98% (active),8% (inactive),98% (active),96.9% (active),-9% (inactive),97% (active),97.8% (active),16% (inactive),97% (active),97.5% (active)
COc1ccccc1NC(=O)O/N=C(/Cl)C(C)C,1% (inactive),70% (active),-4.65% (inactive),3% (inactive),70% (active),52% (inactive),-32% (inactive),71% (active),37.6% (inactive),40% (inactive),28% (inactive),31.9% (inactive),-26% (inactive),95% (active),80.5% (active),-24% (inactive),41% (inactive),41.1% (inactive)
O=S(=O)(O)c1ccc(N=Nc2ccc3c(S(=O)(=O)O)cccc3c2O)c2ccccc12,10% (inactive),-5% (inactive),-1.35% (inactive),6% (inactive),-16% (inactive),-21.6% (inactive),0% (inactive),-18% (inactive),-37.2% (inactive),-25% (inactive),-78% (inactive),35% (inactive),-2% (inactive),-9% (inactive),-16.1% (inactive),-5% (inactive),-9% (inactive),5% (inactive)
CNC(=O)NC(c1cc(OC)c(OC)c(OC)c1)c1cc2c(cc1O)OCO2 (centres undefined),-15% (inactive),-9% (inactive),17.2% (inactive),-1% (inactive),-8% (inactive),13.4% (inactive),-14% (inactive),5% (inactive),-0.1% (inactive),-28% (inactive),-15% (inactive),23.6% (inactive),-16% (inactive),-4% (inactive),-1.6% (inactive),-19% (inactive),-5% (inactive),16.8% (inactive)
